Measurements reported in the antibiotic and cytotoxicity screens of Wong et al. (2023).
In all, about 39,000 compounds went through this assay and about 1,500 (3.8%) were called active. The list comes from a sample in which actives are over-represented; it also holds similar structures and randomly drawn compounds.

system: HSkMC (human skeletal muscle cells); assay: cytotoxicity call (relative viability < 0.9); details: 10 µM

SMILES	cytotoxicity call
C[C@@H]1CN([C@@H](C)CO)S(=O)(=O)c2ccc(-c3cncnc3)cc2O[C@H]1CN(C)C(=O)c1ccc2c(c1)OCO2	inactive
c1cncc(-c2nc3ccc4ccccc4c3c3c2CCCC3)c1	inactive
C[C@@H]1CN([C@H](C)CO)C(=O)c2c(c3ccccc3n2C)-c2ccccc2CO[C@H]1CN(C)C(=O)Nc1ccc(-c2ccccc2)cc1	inactive
C[C@@H]1CN([C@@H](C)CO)S(=O)(=O)c2ccc(-c3cccnc3)cc2O[C@@H]1CN(C)C(=O)NC1CCCC1	inactive
C[C@@H]1CN([C@H](C)CO)C(=O)c2cccc(NC(=O)Nc3ccccc3)c2O[C@@H]1CN(C)Cc1ccc(C(=O)Nc2ccccc2N)cc1	inactive
O=C(CCCCCCC(=O)Nc1ccc([C@@H]2O[C@H](CSc3ccncc3)C[C@H](c3ccccc3)O2)cc1)NO	inactive
C[C@H]1CN([C@@H](C)CO)C(=O)Cc2cc(NC(=O)Nc3ccc(C(F)(F)F)cc3)ccc2O[C@H]1CN(C)Cc1ccncc1	inactive
Cc1ccc(S(=O)(=O)N(C)C[C@H]2Oc3c(NC(=O)Nc4ccc(C(F)(F)F)cc4)cccc3C(=O)N([C@@H](C)CO)C[C@@H]2C)cc1	inactive
CC(C)NC(=O)Nc1ccc2c(c1)CC(=O)N([C@@H](C)CO)C[C@H](C)[C@H](CN(C)C(=O)NC1CCCCC1)O2	inactive
C[C@H](CO)N1C[C@H](C)[C@H](CN(C)Cc2ccc(C(=O)O)cc2)OCCCC[C@H](C)Oc2ccc(NC(=O)C3CCCCC3)cc2C1=O	inactive
C[C@@H]1CN([C@H](C)CO)C(=O)c2cccc(NS(=O)(=O)c3ccccc3)c2O[C@@H]1CN(C)CC1CC1	inactive
COc1ccc(CC2c3cc(OC)c(OC)cc3CC[N+]2(C)CCC(=O)OCCCCCOC(=O)CC[N+]2(C)CCc3cc(OC)c(OC)cc3C2Cc2ccc(OC)c(OC)c2)cc1OC.O=S(=O)([O-])c1ccccc1.O=S(=O)([O-])c1ccccc1 (stereo not drawn)	inactive
C=CC[C@H](CC(=O)N(CCO)Cc1ccccc1)C(=O)N[C@H](COC(=O)[C@H](CC=C)CC(=O)OC(C)(C)C)Cc1c[nH]c2ccccc12	inactive
C[C@@H]1CN([C@H](C)CO)C(=O)c2cc(NC(=O)Nc3ccc(C(F)(F)F)cc3)ccc2O[C@@H](C)CCCCO[C@@H]1CN(C)S(=O)(=O)c1cccs1	inactive
CN1C(=O)c2cc(NC(=O)C3CCCC3)ccc2OC[C@@H]2O[C@H](CC(=O)NCCc3ccncc3)CC[C@@H]21	inactive
C[C@@H]1CN([C@H](C)CO)C(=O)c2cccc(NC(=O)c3ccc(-c4nccs4)cc3)c2O[C@H]1CN(C)S(=O)(=O)c1ccc(Cl)cc1	inactive
C[C@H]1CN([C@@H](C)CO)C(=O)Cc2cc(NC(=O)Nc3cccc4ccccc34)ccc2O[C@H]1CN(C)CC1CCCCC1	active
C[C@@H]1CCCCO[C@@H](CN(C)Cc2ccncc2)[C@H](C)CN([C@@H](C)CO)C(=O)c2cc(NC(=O)CCC(F)(F)F)ccc2O1	inactive
CC(C)c1c(O)ccc2c1CC[C@H]1C(C)(C)CCC[C@]21C	active
C[C@@H]1CCCCO[C@@H](CN(C)S(C)(=O)=O)[C@H](C)CN([C@@H](C)CO)C(=O)c2cc(NC(=O)CCCN(C)C)ccc2O1	inactive
C[C@H](CO)N1C[C@H](C)[C@@H](CN(C)S(=O)(=O)c2ccc(F)cc2)Oc2ccc(NC(=O)Nc3cccc4ccccc34)cc2C1=O	inactive

SMILES	cytotoxicity call
Cc1noc(C)c1S(=O)(=O)Nc1ccc2c(c1)CC(=O)N([C@@H](C)CO)C[C@@H](C)[C@H](CN(C)C(=O)Nc1ccc3c(c1)OCO3)O2	inactive
COc1ccc(S(=O)(=O)Nc2ccc3c(c2)C(=O)N([C@H](C)CO)C[C@H](C)[C@@H](CN(C)S(=O)(=O)c2ccc(OC)cc2)O3)cc1	inactive
COc1ccc(CN(C)C[C@H]2OCCCC[C@H](C)Oc3ccc(NC(=O)Nc4cccc5ccccc45)cc3C(=O)N([C@H](C)CO)C[C@H]2C)cc1	active
C[C@H]1CN([C@@H](C)CO)C(=O)c2cc(NS(=O)(=O)c3ccc(Cl)cc3)ccc2O[C@@H]1CN(C)Cc1ccc(Oc2ccccc2)cc1	active
C[C@H]1CCCCO[C@H](CN(C)C(=O)NC2CCCCC2)[C@@H](C)CN([C@@H](C)CO)C(=O)c2cc(NS(=O)(=O)c3cccs3)ccc2O1	inactive
COc1ccc2c3c(n(c2c1)C)[C@H](CO)N(C[C@]13CN(C1)S(=O)(=O)c1cn(cn1)C)C(=O)Nc1ccc(cc1)F	inactive
CCCCCCCCCCCCCCCC(=O)OC[C@H](NC(=O)C(Cl)Cl)[C@H](O)c1ccc([N+](=O)[O-])cc1	inactive
COc1cccc(S(=O)(=O)N(C)C[C@@H]2Oc3cc(Br)ccc3S(=O)(=O)N([C@@H](C)CO)C[C@@H]2C)c1	inactive
C[C@H](CO)N1C[C@H](C)[C@@H](CN(C)Cc2ccccc2)OCCCC[C@H](C)Oc2ccc(NC(=O)Nc3ccc(F)cc3)cc2C1=O	inactive
Cc1noc(C)c1NC(=O)N(C)C[C@H]1Oc2c(NC(=O)Nc3ccc(C(F)(F)F)cc3)cccc2C(=O)N([C@H](C)CO)C[C@@H]1C	inactive
COC(=O)[C@@]12OC[C@]34[C@H]([C@@H](O)[C@@H]1O)[C@@]1(C)CC(=O)C(=O)[C@H](C)[C@@H]1C[C@H]3OC(=O)[C@H](OC(=O)/C=C(\C)C(C)C)[C@@H]24	active
C[C@@H]1CN([C@H](C)CO)C(=O)c2cccc(NC(=O)Nc3ccc(C(F)(F)F)cc3)c2O[C@H]1CN(C)Cc1ccc(Oc2ccccc2)cc1	active
COc1ccc(CN(C)C[C@H]2OCCCC[C@@H](C)Oc3ccc(NC(=O)Nc4cccc5ccccc45)cc3C(=O)N([C@@H](C)CO)C[C@@H]2C)cc1	inactive
C[C@@H]1CN([C@H](C)CO)C(=O)c2cccc(NS(=O)(=O)c3cn(C)cn3)c2O[C@H]1CN(C)C(=O)Nc1ccc2c(c1)OCO2	inactive
C[C@@H]1CN([C@H](C)CO)S(=O)(=O)c2ccc(C#CCN(C)C)cc2O[C@@H]1CN(C)S(C)(=O)=O	inactive
CCc1nc(C(N)=O)c(Nc2ccc(N3CCC(N4CCN(C)CC4)CC3)c(OC)c2)nc1NC1CCOCC1	inactive
C[C@@H]1CCCCO[C@H](CN(C)C(=O)Nc2cccc3ccccc23)[C@H](C)CN([C@@H](C)CO)C(=O)c2cc(NS(=O)(=O)c3cn(C)cn3)ccc2O1	inactive
COc1ccc(NC(=O)Nc2cccc3c2O[C@@H](CN(C)C(=O)Nc2ccc(C(F)(F)F)cc2)[C@@H](C)CN([C@@H](C)CO)C3=O)cc1	inactive
Cc1noc(C)c1NC(=O)N(C)C[C@H]1OCCCC[C@@H](C)Oc2ccc(NC(=O)C3CCCCC3)cc2C(=O)N([C@H](C)CO)C[C@@H]1C	inactive
C[C@H](CO)N1C[C@H](C)[C@@H](CN(C)Cc2ccc(-c3ccccc3)cc2)Oc2c(NC(=O)Nc3ccc(F)cc3)cccc2C1=O	inactive
CN1C(=O)c2cc(NC(=O)Cc3cccs3)ccc2OC[C@@H]2O[C@H](CC(=O)NCCc3ccncc3)CC[C@H]21	inactive

SMILES	cytotoxicity call
COc1ccc(C#Cc2ccc3c(c2)[C@]2(C(=O)N3)[C@H](c3ccccc3OCCO)N3[C@H](c4ccccc4)[C@H](c4ccccc4)OC(=O)[C@H]3[C@@H]2C(=O)O)cc1	inactive
C[C@H]1CN([C@@H](C)CO)C(=O)c2cc(NC(=O)Nc3ccc4c(c3)OCO4)ccc2O[C@@H]1CN(C)Cc1ccc(Cl)c(Cl)c1	inactive
COc1ccc([Si](C)(C)[C@H]2[C@H](CCn3cc([C@H](O)c4ccccc4)nn3)O[C@@]3(C(=O)N(C)c4c(Br)cc(C)cc43)[C@@H]2C)cc1	inactive
NC(=O)C1N=CN([C@@H]2O[C@H](CO)[C@@H](O)[C@H]2O)C1=O (stereo partly drawn)	inactive
C[C@@H]1CCCCO[C@H](CN(C)Cc2ccccc2)[C@@H](C)CN([C@@H](C)CO)C(=O)c2cc(NC(=O)Nc3ccc(C(F)(F)F)cc3)ccc2O1	active
C[C@@H]1CN([C@@H](C)CO)C(=O)c2cc(NC(=O)Nc3ccc(C(F)(F)F)cc3)ccc2O[C@@H](C)CCCCO[C@H]1CN(C)C(=O)Cc1ccccc1	active
C[C@H]1CN([C@@H](C)CO)C(=O)Cc2cc(NS(C)(=O)=O)ccc2O[C@@H]1CN(C)Cc1ccc2c(c1)OCO2	inactive
O=C(C[C@@H]1C[C@H]2c3cc(NC(=O)Nc4ccccc4F)ccc3O[C@H]2[C@H](CO)O1)NCc1ccc(Oc2ccccc2)cc1	inactive
O=C(C[C@@H]1CC=CC[C@H](NC(=O)OCC2c3ccccc3-c3ccccc32)C(=O)O[C@H](c2ccccc2)CNC1=O)N[C@@H](CO)Cc1ccccc1	active
COc1ccc(CN(C)C[C@H]2Oc3c(NC(=O)c4ccc(-c5nccs5)cc4)cccc3C(=O)N([C@H](C)CO)C[C@H]2C)cc1	inactive
COCC(=O)Nc1ccc2c(c1)OC[C@@H](C)N(C(=O)Cc1cccnc1)C[C@@H](C)[C@@H](OC)CN(C)C2=O	inactive
C[C@H](CO)N1C[C@H](C)[C@@H](CN(C)Cc2ccc(Cl)c(Cl)c2)Oc2ccc(NC(=O)Nc3ccccc3)cc2CC1=O	inactive
C[C@@H]1CN([C@H](C)CO)C(=O)c2cc(NS(C)(=O)=O)ccc2O[C@@H]1CN(C)Cc1ccc(C(=O)O)cc1	inactive
N[C@@H](CC(=O)Nc1ccc(Cl)cc1)C(=O)O	inactive
O=C(C[C@H]1CC[C@H]2[C@@H](COC[C@@H](O)CN2S(=O)(=O)c2ccc(Oc3ccccc3)cc2)O1)NC1CCC1	inactive
C[C@H]1CN([C@@H](C)CO)C(=O)Cc2cc(NC(=O)Cc3ccccc3)ccc2O[C@@H]1CN(C)S(=O)(=O)c1ccc(F)cc1	inactive
O=C(O)c1ccc[n+]([O-])c1	inactive
Cc1oc(C(C)(C)C)cc1C(=O)Nc1ccc(C(C)C)cc1	inactive
C[C@H]1CCCCO[C@@H](CN(C)Cc2ccc(C(F)(F)F)cc2)[C@@H](C)CN([C@@H](C)CO)C(=O)c2cc(NC(=O)Nc3ccc(C(F)(F)F)cc3)ccc2O1	active
C[C@@H]1CN([C@H](C)CO)C(=O)c2cc(NC(=O)Nc3ccc(F)cc3)ccc2O[C@@H](C)CCCCO[C@H]1CN(C)Cc1ccc(C(F)(F)F)cc1	active
C[C@@H]1CCCCO[C@@H](CN(C)Cc2ccc(C(F)(F)F)cc2)[C@H](C)CN([C@@H](C)CO)C(=O)c2cc(NC(=O)Nc3ccc4c(c3)OCO4)ccc2O1	inactive
